The source made the active and inactive calls. How the source made its calls: active means hit-call score of the fitted dose curve at least 0.9, where 1 is the maximum; inactive means score below 0.9.

For orientation: AC50 means the concentration giving half of the maximal activity seen.

Read-out in the first assay: Potassium channel subfamily K member 1 (KCNK1), KCNK1 (gene 3775)
The assay can be described thus: LTEA_HepaRG_KCNK1: Life Technologies and Expression Analysis (LTEA) Assay for Potassium channel subfamily K member 1 (KCNK1) using HepaRG (AID 2283511). Particulars: mRNA level, 48 h; actives raise or lower the signal. In a few lines:
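KCNK1 transcript measured by TaqMan qRT-PCR against three housekeeping genes, after HepaRG cells were treated 48 h with eight half-log concentrations (top 100 uM, 0.5% DMSO). Curves fitted bidirectionally relative to vehicle.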
For `CCCCCc1ccc(N)cc1`, the call was inactive.
For `CC(O)CC(C)(C)O` (stereo not given), the outcome was inactive.
Consider `O=C1CCC(C2CCCCC2)CC1`, for which the call was inactive.
Take `CC[C@@H]1C[C@H](N(Cc2cc(C(F)(F)F)cc(C(F)(F)F)c2)C(C)=O)c2cc(C(F)(F)F)ccc2N1C(=O)OC(C)C`: the result was inactive.
In the case of `O=c1ccc2ccccc2o1`, the call was inactive.
As to `CC(C)(c1cc(Br)c(O)c(Br)c1)c1cc(Br)c(O)c(Br)c1`, the result was inactive.
In the case of `CO[C@H]1/C=C/O[C@@]2(C)Oc3c(C)c(O)c4c(O)c(c(/C=N/N5CCN(C)CC5)c(O)c4c3C2=O)NC(=O)/C(C)=C\C=C\[C@H](C)[C@H](O)[C@@H](C)[C@@H](O)[C@@H](C)[C@H](OC(C)=O)[C@@H]1C`, the compound was called inactive.
With `O=C=NCCCCCCN=C=O`, the compound was called inactive.
`O=C(Nc1ccc(Cl)cc1)Nc1ccc(Cl)c(Cl)c1`: the AC50 is 29 µM (active).
`Cc1c2ccccc2c(C)c2c1ccc1ccccc12`: the result was inactive.
For `Cc1ncc(CO)c(CO)c1O`, the call was inactive.
Turning to `COc1cccc([C@H](O)C2CCN(CCc3ccc(F)cc3)CC2)c1OC`, the result was inactive.
As to `CCN(Cc1cccnc1)C(=O)c1cccc(Cl)c1[C@]1(C)C(=O)N(Cc2ccc(OC)cc2OC)c2ccc(Cl)cc21`, the AC50 is 15 µM (active).
Still for that read-out and setting: the value for `Cc1oc2c(NC(=O)c3c(Cl)cccc3Cl)cccc2c1C(C)(C)O` was 43.6 µM (active).
In the case of `Cc1cccc2ccccc12`, the compound was called inactive.
With `CC1=CC(=O)/C(=C(/C)O)C(=O)O1`, the compound was called inactive.
As for `Cc1cn([C@H]2C[C@H](N=[N+]=[N-])[C@@H](CO)O2)c(=O)[nH]c1=O`, the outcome was inactive.
With `c1ccc2ccccc2c1`, the result was inactive.
As to `O=c1c(-c2ccc(O)cc2)coc2cc(O)cc(O)c12`, the result was inactive.
Regarding `Cc1ccc2oc(CN(Cc3ccccc3)C(=O)Nc3c(F)cc(F)cc3F)c(-c3ccc(Cl)cc3)c2c1`, the call was inactive.
For `C[C@]12CC[C@@H]3c4ccc(O)cc4CC[C@H]3[C@@H]1CCC2=O`, the result was inactive.
Regarding `COc1cc(C(=O)NC2CCN(C)CC2)ccc1Nc1ncc2c(n1)N(C1CCCC1)CC(F)(F)C(=O)N2C`, the compound was called inactive.
On the same count and under the same terms, the value for `CCCCOC(=O)CC(CC(=O)OCCCC)(OC(C)=O)C(=O)OCCCC` was “inactive”.
Regarding `O=C(O)Cc1cc(I)c(Oc2ccc(O)c(I)c2)c(I)c1`, the AC50 is 64.3 µM (active).
`CC1(C)NC(=O)N(c2ccc([N+](=O)[O-])c(C(F)(F)F)c2)C1=O`: the outcome was inactive.
`CCCCOC(=O)c1ccc(O)cc1`: the compound was classed as inactive.
Still for that read-out and setting: the result for `CC/C(=C(/CC)c1ccc(O)cc1)c1ccc(O)cc1` reads “inactive”; that for `NCc1cccc(C2CCN(C(=O)c3ccc(C#Cc4ccccc4F)o3)CC2)c1`, “inactive”.
`CCCCCCCCN(C)CCCCCCCC`: the compound was classed as inactive.
In the case of `O=C(O)Cn1c(=O)n(Cc2ccc(Br)cc2F)c(=O)c2ccc(Cl)cc21`, the compound was called inactive.
The same measure, in the same setting: the result for `CCCCCCCCOc1ccc(C(=O)c2ccccc2)c(O)c1` reads “inactive”; that for `c1ccc2n[nH]nc2c1`, “inactive”; that for `O=CCCCC=O`, “inactive”.
`CN(C)c1ccc(C(=C2C=CC(=[N+](C)C)C=C2)c2ccc(N(C)C)cc2)cc1`: the AC50 is 5.1 µM (active).
On the same count and under the same terms, the value for `CN(C)C(=O)C1(N2CCCCC2)CCN(CC[C@@]2(c3ccc(Cl)c(Cl)c3)CN(C(=O)c3ccccc3)CCO2)CC1` was 14.9 µM (active); that for `CCCCCCCCCCCC[N+](C)(C)C` was 64.7 µM (active).
For `Cc1cc2c(cc1C(F)(F)F)N(C(=O)Nc1ccc(Oc3cccnc3C)nc1)CC2`, the call was inactive.

Read-out in another assay: Keratin 19 (KRT19), KRT19 (gene 3880)
The assay is described as follows: LTEA_HepaRG_KRT19: Life Technologies and Expression Analysis (LTEA) Assay for Keratin 19 (KRT19) using HepaRG (AID 2283512). Particulars: mRNA level, 48 h; actives raise or lower the signal. The method, boiled down:
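Differentiated human HepaRG cells, plated 48 h, were exposed in duplicate for 48 h in serum-free induction medium to eight half-log concentrations up to 100 uM in 0.5% DMSO. KRT19 mRNA was quantified by qRT-PCR, normalized to ACTB, GAPDH and POLR2A, and fitted bidirectionally versus DMSO.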
On to `CCCCCc1ccc(N)cc1`, for which the compound was called inactive.
`CC(O)CC(C)(C)O` (stereo not given): the compound was called inactive.
`O=C1CCC(C2CCCCC2)CC1`: the result was inactive.
Same read-out and setting: the result for `CC[C@@H]1C[C@H](N(Cc2cc(C(F)(F)F)cc(C(F)(F)F)c2)C(C)=O)c2cc(C(F)(F)F)ccc2N1C(=O)OC(C)C` reads “inactive”.
On the same count and under the same terms, the value for `O=c1ccc2ccccc2o1` was “inactive”.
As for `CC(C)(c1cc(Br)c(O)c(Br)c1)c1cc(Br)c(O)c(Br)c1`, the compound was classed as inactive.
Still for that read-out and setting: the result for `CO[C@H]1/C=C/O[C@@]2(C)Oc3c(C)c(O)c4c(O)c(c(/C=N/N5CCN(C)CC5)c(O)c4c3C2=O)NC(=O)/C(C)=C\C=C\[C@H](C)[C@H](O)[C@@H](C)[C@@H](O)[C@@H](C)[C@H](OC(C)=O)[C@@H]1C` reads “inactive”; that for `O=C=NCCCCCCN=C=O`, “inactive”.
In the case of `O=C(Nc1ccc(Cl)cc1)Nc1ccc(Cl)c(Cl)c1`, the half-maximal activity concentration (AC50) was 14.6 µM (active).
Still for that read-out and setting: the value for `Cc1c2ccccc2c(C)c2c1ccc1ccccc12` was 13.3 µM (active).
Regarding `Cc1ncc(CO)c(CO)c1O`, the result was inactive.
Regarding `COc1cccc([C@H](O)C2CCN(CCc3ccc(F)cc3)CC2)c1OC`, the AC50 was 15.3 µM (active).
For `CCN(Cc1cccnc1)C(=O)c1cccc(Cl)c1[C@]1(C)C(=O)N(Cc2ccc(OC)cc2OC)c2ccc(Cl)cc21`, the AC50 was 27 µM (active).
Still for that read-out and setting: the result for `Cc1oc2c(NC(=O)c3c(Cl)cccc3Cl)cccc2c1C(C)(C)O` reads 50 µM (active).
Regarding `Cc1cccc2ccccc12`, the compound was called inactive.
`CC1=CC(=O)/C(=C(/C)O)C(=O)O1`: the outcome was inactive.
As for `Cc1cn([C@H]2C[C@H](N=[N+]=[N-])[C@@H](CO)O2)c(=O)[nH]c1=O`, the outcome was inactive.
On the same count and under the same terms, the result for `c1ccc2ccccc2c1` reads “inactive”; that for `O=c1c(-c2ccc(O)cc2)coc2cc(O)cc(O)c12`, “inactive”.
Turning to `Cc1ccc2oc(CN(Cc3ccccc3)C(=O)Nc3c(F)cc(F)cc3F)c(-c3ccc(Cl)cc3)c2c1`, the call was inactive.
With `C[C@]12CC[C@@H]3c4ccc(O)cc4CC[C@H]3[C@@H]1CCC2=O`, the call was inactive.
Take `COc1cc(C(=O)NC2CCN(C)CC2)ccc1Nc1ncc2c(n1)N(C1CCCC1)CC(F)(F)C(=O)N2C`: the AC50 is 12.3 µM (active).
In the case of `CCCCOC(=O)CC(CC(=O)OCCCC)(OC(C)=O)C(=O)OCCCC`, the compound was classed as inactive.
As for `O=C(O)Cc1cc(I)c(Oc2ccc(O)c(I)c2)c(I)c1`, the half-maximal activity concentration (AC50) was 0.631 µM (active).
As to `CC1(C)NC(=O)N(c2ccc([N+](=O)[O-])c(C(F)(F)F)c2)C1=O`, the AC50 was 67.8 µM (active).
In the case of `CCCCOC(=O)c1ccc(O)cc1`, the outcome was inactive.
For `CC/C(=C(/CC)c1ccc(O)cc1)c1ccc(O)cc1`, the AC50 is 9.92 µM (active).
Same read-out and setting: the result for `NCc1cccc(C2CCN(C(=O)c3ccc(C#Cc4ccccc4F)o3)CC2)c1` reads 9.92 µM (active).
Consider `CCCCCCCCN(C)CCCCCCCC`, for which the result was inactive.
Regarding `O=C(O)Cn1c(=O)n(Cc2ccc(Br)cc2F)c(=O)c2ccc(Cl)cc21`, the AC50 was 50 µM (active).
On to `CCCCCCCCOc1ccc(C(=O)c2ccccc2)c(O)c1`, for which the compound was called inactive.
As to `CC(=O)N1CCN(c2ccc(OC[C@H]3CO[C@](Cn4ccnc4)(c4ccc(Cl)cc4Cl)O3)cc2)CC1`, the AC50 was 12.2 µM (active).
For the compound `c1ccc2n[nH]nc2c1`, the compound was called inactive.
The same measure, in the same setting: the result for `O=CCCCC=O` reads “inactive”.
As for `CN(C)c1ccc(C(=C2C=CC(=[N+](C)C)C=C2)c2ccc(N(C)C)cc2)cc1`, the AC50 was 4.74 µM (active).
On to `CN(C)C(=O)C1(N2CCCCC2)CCN(CC[C@@]2(c3ccc(Cl)c(Cl)c3)CN(C(=O)c3ccccc3)CCO2)CC1`, for which the compound was classed as inactive.
Regarding `CCCCCCCCCCCC[N+](C)(C)C`, the AC50 is 50 µM (active).
`Cc1cc2c(cc1C(F)(F)F)N(C(=O)Nc1ccc(Oc3cccnc3C)nc1)CC2`: the compound was called inactive.
